Reference: PubChem BioAssay (NCATS)
Results filed as inconclusive are left out. A call without a number means that no potency is given here. Active and inactive are the calls of the source. Calls come from the whole dose curve; as a rule, active = well fitted inhibition curve with a large enough effect; inconclusive = small, poorly fitted or top-dose-only effect; inactive = no such curve, though single readings can be large or run the other way.

Test: Primary qHTS for inhibitors of nuclear receptor binding SET domain protein 2 (NSD2) in an RCH-ACV wild type WT cells (2C) (AID 1645877); note: nearly all actives have a fitted effect of over 70% in size
Settings: RCH-ACV (leukaemia line) NSD2 WT (2C) viability, CellTiter-Glo, 72 h; series mostly up to 44.9 µM
Source text: Assay Provider: Jonathan D. Licht, MD
University of Florida College of Medicine, Gainesville, FL
Mutations in epigenetic regulators are common in relapsed pediatric acute lymphoblastic leukemia (ALL). Here, we uncovered the mechanism underlying the relapse of ALL driven by an activating mutation of the NSD2 histone methyltransferase (p.E1099K). […] Correction of this mutation restored glucocorticoid sensitivity. The transcriptional response to glucocorticoids was blocked in NSD2 mutant cells due to depressed glucocorticoid receptor (GR) levels and the failure of glucocorticoids to autoactivate GR expression. […] Pre-treatment of NSD2 p.E1099K cell lines and PDX samples with PRC2 inhibitors reversed glucocorticoid resistance in vitro and in vivo.
High-throughput drug screening of isogenic RCH-ACV cell lines was performed at the National Center for Advancing Translational Science (NCATS), National Institutes of Health as previously described (1). Briefly, isogenic RCH-ACV NSD2 p.E1099K mutant (9B) and WT cells (2C) were plated at 500 cells/well in a 1536-well plate with a 72-hour incubation with compounds prior to addition of CellTiter-Glo to assess cell viability. NCATS libraries screened include: NPC, MIPE 5.0, Kinase and NPACT. To determine compound activity in the qHTS assay, the concentration-response data for each sample was plotted and modeled by a four-parameter logistic fit yielding IC50 and efficacy (maximal response) values. The area under the curve (AUC) of the dose-response curve ensures both efficacy (magnitude of cell killing) and potency (concentration that elicits cell killing) are accounted for in the analysis of activity.
1. Tobie D Lee, Olivia W Lee, Kyle R Brimacombe, Lu Chen, Rajarshi Guha, Sabrina Lusvarghi, Bethilehem G Tebase, Carleen Klumpp-Thomas, Robert W Robey, Suresh V Ambudkar, Min Shen, Michael M Gottesman, Matthew D Hall. A High-Throughput Screen of a Library of Therapeutics Identifies Cytotoxic Substrates of P-glycoprotein. Mol Pharmacol. 2019, Nov;96(5):629-640.

| SMILES | Potency |
| --- | --- |
| O=C1CC2(CCCC2)CC(=O)N1CCCCN1CCN(c2ncccn2)CC1 | inactive |
| O=c1[nH]c(=O)n([C@H]2C[C@H](O)[C@@H](CO)O2)cc1Br | 0.75 µM (active) |
| CC(=O)OCC1=C(C(=O)O)N2C(=O)[C@@H](NC(=O)Cc3cccs3)[C@H]2SC1 | inactive |
| Nc1nc(N)c2nc(-c3ccccc3)c(N)nc2n1 | 9.44 µM (active) |
| CN(C)CCN(Cc1cccs1)c1ccccn1 | inactive |
| CCCC(C(=O)OCCN(CC)CC)(c1ccccc1)c1ccccc1 | 11.9 µM (active) |
| CC(C(=O)O)c1ccc(CC2CCCC2=O)cc1 (stereo not given) | inactive |
| CC(=O)OC(C)C[N+](C)(C)C (stereo not given) | inactive |
| O=C(CCNNC(=O)c1ccncc1)NCc1ccccc1 | inactive |
| CC(C)NCC(O)c1cc(O)cc(O)c1 (stereo not given) | inactive |
| CCO/C([O-])=N/c1c[n+](N2CCOCC2)no1 | inactive |
| CNC1(C)C2CCC(C2)C1(C)C (stereo not given) | inactive |
| COCCc1ccc(OCC(O)CNC(C)C)cc1 (stereo not given) | inactive |
| OCCN1CCN(CC/C=C2/c3ccccc3Sc3ccc(C(F)(F)F)cc32)CC1 | 10.6 µM (active) |
| COc1cc2c(cc1OC)-c1cc(=Nc3c(C)cc(C)cc3C)n(C)c(=O)n1CC2 | 15 µM (active) |
| O=C(O)CP(=O)(O)O | inactive |
| CC(C)(Oc1ccc(CCNC(=O)c2ccc(Cl)cc2)cc1)C(=O)O | inactive |
| CCCCNC(=O)NS(=O)(=O)c1ccc(C)cc1 | inactive |
| CC[N+](C)(C)c1cccc(O)c1 | inactive |
| C[C@@H](O)[C@H]1C(=O)N2C(C(=O)O)=C(SCCN=CN)C[C@H]12 | inactive |

| SMILES | Potency |
| --- | --- |
| c1cnc(N2CCN(Cc3ccc4c(c3)OCO4)CC2)nc1 | inactive |
| COCC(=O)O[C@]1(CCN(C)CCCc2nc3ccccc3[nH]2)CCc2cc(F)ccc2[C@@H]1C(C)C | 9.44 µM (active) |
| NC/C=C/C(=O)O | inactive |
| NS(=O)(=O)c1cc2c(cc1Cl)NC(C1CC3C=CC1C3)NS2(=O)=O (stereo not given) | inactive |
| CN(C)C(=O)Oc1cccc([N+](C)(C)C)c1 | inactive |
| CC(C)[N+](C)(CCOC(=O)C1c2ccccc2Oc2ccccc21)C(C)C | inactive |
| C[N+](C)(C)CCOC(=O)CCC(=O)OCC[N+](C)(C)C | inactive |
| NC(=O)c1cn(Cc2c(F)cccc2F)nn1 | inactive |
| CC(=O)Oc1cc(C(C)C)c(OCCN(C)C)cc1C | inactive |
| c1ccc2c(c1)CCCC2C1=NCCN1 (stereo not given) | inactive |
| CCCCNc1ccc(C(=O)OCCN(C)C)cc1 | inactive |
| CCCN(CCC)CCc1cccc2c1CC(=O)N2 | inactive |
| CCN1CCC[C@H]1CNC(=O)c1c(O)c(Cl)cc(Cl)c1OC | inactive |
| CCOC(=O)c1cnc2c(cnn2CC)c1NN=C(C)C | inactive |
| COc1ccc([C@@H]2Sc3ccccc3N(CCN(C)C)C(=O)[C@@H]2OC(C)=O)cc1 | inactive |
| CCn1nc(C(=O)O)c(=O)c2cc3c(cc21)OCO3 | inactive |
| CCCCCCCC/C=C\CCCCCCCC(=O)NCc1ccc(O)c(OC)c1 | 3.35 µM (active) |
| CCN1CCc2nc(N)oc2CC1 | inactive |
| CC(C)(C)c1ccc(C(=O)CCCN2CCC(OC(c3ccccc3)c3ccccc3)CC2)cc1 | 9.44 µM (active) |
| C[C@]12C=CC(=O)C=C1CC[C@H]1[C@@H]3C[C@@H](O)[C@](O)(C(=O)CO)[C@@]3(C)C[C@H](O)[C@@]12F | 1.68 µM (active) |
